Source: PubChem BioAssay
Compounds with a hit are over-represented: about 21% of the library has one in this group of screens.
Pf growth 96h: Primary qHTS for delayed death inhibitors of the malarial parasite plastid, 96 hour incubation. P. falciparum luciferase reporter growth, 96 h. Potency, µM (titrated, usually from 28.7 µM), inactives show at the highest dose activity change, negative = inhibition, actives largely listed as inhibitors. hit rate 6.9% among 320,000. AID 504834, 2011; also: potency is read from the fitted curve at half-maximal effect; % is scaled to controls: 0 for no effect and ±100 for the full control effect
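Compounds incubated with erythrocytes infected by luciferase-expressing P. falciparum (2% hematocrit, 0.05% parasitemia final) for 96 hours, 37 C in 5% CO2. Growth inhibition scored as decreased luciferase luminescence.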
Pf growth 48h: Primary qHTS for delayed death inhibitors of the malarial parasite plastid, 48 hour incubation. P. falciparum luciferase growth in erythrocytes, 48 h. Potency, µM (series often up to 28.7 µM), for inactives: top-dose activity change, negative = inhibition, hits mostly inhibitors. hit rate 5.9% among 310,000. AID 504832, 2011; also: potency is read from the fitted curve at half-maximal effect; % is scaled to controls: 0 for no effect and ±100 for the full control effect
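Erythrocytes infected with P. falciparum carrying an integrated firefly luciferase reporter (2% hematocrit, 0.1% parasitemia final) were exposed to compounds in RPMI 1640 with 0.5% Albumax at 37 C, 5% CO2. Growth inhibition was scored as reduced luminescence.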
Shiga inhibitor: A qHTS for Small Molecule Inhibitors of Shiga Toxin; AID 2315, 2010; hit rate 9.2% among 290,000; inhibition, % at 38.7 µM; Vero cells, Shiga toxin protein synthesis inhibition reporter; in the data active = inhibition mostly above about 28%, no sharp cut-off; inactive = mostly below about 43%; also: 0% is about no effect
Cycloheximide cs: Cycloheximide Counterscreen for Small Molecule Inhibitors of Shiga Toxin; max response, %; cell reporter, cycloheximide protein synthesis inhibition counterscreen; hit rate 12% among 300,000; in the data active = max response mostly above about 13%, no sharp cut-off; inactive = mostly below about 14%; also: read at 38.3 µM for the half of the compounds with a filed dose; 0% is about no effect
An asterisk follows results filed as active; ? = inconclusive; . = not tested or not shown; [ ] = remark or other dose. Unless noted, calls follow the shape of the dose curve; as a rule, active = well fitted inhibition curve with a large enough effect; inconclusive = small, poorly fitted or top-dose-only effect, or another doubt; inactive = no such curve, though single readings can be large or run the other way.

SMILES	Pf growth 96h	Pf growth 48h	Shiga inhibitor	Cycloheximide cs
CC(C)C[C@H](NC(=O)c1nc[nH]c1C(=O)N1CCc2ccccc2C1)C(=O)OCc1ccccc1	2.4%	4.4%	-4.1	-5.7
Nc1nonc1-c1noc(CCCOc2ccc(Cl)cc2Cl)n1	5.22µM*	-23.1%	-2.7	1.3
Clc1ccc(/C=N/c2c(-c3ccc(Cl)cc3)nc3n2CCS3)cc1	?	16.7%	7.7	9.8
Cc1ccc(NC(=O)CCNC(=O)c2ccccc2Cl)cc1S(=O)(=O)N1CCOCC1	?	-5.1%	.	.
CCCCCCN=C(C)c1ccccc1O	70.5%	61.0%	-9.0	1.0
CC(C)Oc1ccc(C(=O)OCC(=O)NCCNC(=O)COC(=O)c2ccc(OC(C)C)cc2)cc1	13.1µM*	?	-19.2	-3.8
CCN(CC)c1ccc(N=C2C(=O)Nc3ccccc32)cc1	?	3.29µM*	25.4	11.8
Clc1ccc(-c2nnc(C3CCCCC3)o2)cc1	.	59.8%	96.6	14.9
N#CCC(=O)N/N=C/c1c(-c2ccccc2)n(-c2ccccc2)c2ccccc12	?	9.28µM*	-4.8	-2.2
Cc1ccc(C(=O)NCc2ccco2)cc1S(=O)(=O)N1CCCC1	26.6%	11.7µM*	6.4	-1.9
CCCCN(Cc1nc2ccccc2c(=O)[nH]1)C(=O)c1nn(C)c(=O)c2ccccc12	?	-10.8%	.	.
Cc1ccc2c(c1)nc(-n1nc(C)cc1C)c1nnnn12	?	-17.0%	65.1	12.0
COc1ccc(-c2nnc3n2N=C(c2ccccc2OC)CS3)c(OC)c1	.	.	-9.6	-2.0
O=C(O)C(CCCCN1C(=O)c2ccccc2C1=O)N1C(=O)c2ccccc2C1=O (stereo not drawn)	10.4µM*	31.3%	-10.7	4.2
CC(Cc1ccccc1)NC(=O)c1ccc(N)cc1 (stereo not drawn)	11.7µM*	101.7%	62.1*	37.3*
CSc1nc2nc3c(cc2c(=O)[nH]1)C(O)Oc1ccc(C)cc1-3 (stereo not drawn)	?	1.31µM*	-10.2	-3.4
C=CCOC(=O)/C(=C\c1cccc2ccccc12)NC(=O)c1ccccc1	6.7%	?	22.0	36.0*
NC(=O)c1c[nH]c2ccccc12	42.8%	?	5.9	10.0
CSc1cccc(NCc2ccc([N+](=O)[O-])cc2)c1	?	-0.7%	30.0	13.0
Cc1ccc(S(=O)(=O)O)cc1C	18.3%	-3.3%	.	.
CN(C)c1ccc(N=Cc2nc(-c3ccccc3)oc2OC(=O)c2cccc(Cl)c2)cc1	212.3%	182.0%	70.6*	67.7*
Cn1cc(CNC(=O)c2cc(-c3ccccc3)nc3ccc(Br)cc23)cn1	?	13.1µM*	21.3	-1.7
COc1ccc(CCNC(=O)c2cc(CC(C)C)on2)cc1OC	7.38µM*	.	24.0	14.7
OC(CNCCc1ccc(C(F)(F)F)cc1)COc1cccc2ccccc12 (stereo not drawn)	6.57µM*	7.38µM*	-13.6	-5.0
COCCN1CN(S(=O)(=O)c2ccccc2)c2nc3ccccc3nc21	-41.9%	-13.0%	7.4	5.1
SMILES	Pf growth 96h	Pf growth 48h	Shiga inhibitor	Cycloheximide cs
CCCCNC(=O)CNC(=S)N(Cc1ccc(C)cc1)Cc1ccco1	24.1%	?	3.2	-1.6
CCOc1ccc(NC(=O)CN(C)C(=O)c2cccnc2Sc2ccc(C)c(C)c2)cc1OCC	-8.1%	-18.1%	3.2	-3.1
COCC(C)n1c(C)cc(C(=O)COC(=O)c2c(C)nn(-c3ccccc3)c2C)c1C (stereo not drawn)	?	?	14.4	-4.5
CCOc1ccc(N(CC(=O)NCc2ccco2)C(=O)CCC(=O)Nc2ccccn2)cc1	-28.3%	?	-2.7	1.3
COc1ccc(C(=O)C2CCCN(C(=O)CCc3ccccn3)C2)c(C)c1 (stereo not drawn)	-30.7%	-0.9%	-15.1	7.8
C/C(=N\NC(=O)c1cccc(F)c1)c1ccc(Br)s1	3.7µM*	?	23.7	39.1*
CCc1ccc(NC(=O)c2ccc(F)c(S(=O)(=O)N(CC)c3ccccc3)c2)cc1	?	9.28µM*	1.6	14.5*
COC(=O)c1ccc(CNCC(=O)Nc2ccc(C(=O)OC)cc2)cc1	0.928µM*	?	-10.9	4.2
CCOC(=O)C1=C[C@@]2(CC)CCCN3CCc4c(n1c1ccccc41)[C@H]32	-1.2%	6.01µM*	.	.
CCN(CCO)Cc1cc(=O)oc2cc3c(cc12)CCC3	220.5%	86.5%	-16.0	-4.4
CC1C=CCC2C(=O)N(c3cccc(C(=O)Nc4ccc(Br)cc4)c3)C(=O)C12 (stereo not drawn)	5.0%	44.8%	21.6	6.4
CCN(CC(=O)NC(=O)NCc1ccccc1)Cc1ccccc1	10.9%	24.9%	-6.0	0.6
COc1ccccc1/C=N/N(C(C)=O)c1nc(-c2ccc(F)cc2)cs1	72.4%	67.6%	41.2	29.8*
Cc1ccc(NC(=O)CSCC(=O)NC2=NCCS2)cc1	2.9%	-6.8%	.	.
COc1c(Cl)cc(Cl)cc1/C=C/C(=O)c1ccc(NC(=O)c2cccs2)cc1	-12.2%	5.22µM*	40.0*	30.1*
CCOc1ccc(-c2noc(CCC(=O)NCC3CCCO3)n2)cc1OC (stereo not drawn)	15.5%	36.6%	19.5	4.3
Cc1ccc(Nc2nc(-c3ccccc3)cs2)nc1	78.1%	138.1%	36.0	27.0*
CCOC(=O)C1CCCN(c2c(Nc3cc(C)cc(C)c3)c(=O)c2=O)C1 (stereo not drawn)	9.28µM*	.	-13.7	-6.1
[O-][n+]1onc2c1CCC(=N/O)/C2=N\Nc1ccccc1	4.65µM*	7.38µM*	55.3	19.4*
O=C(N/N=C\c1ccoc1)c1ccco1	11.5%	11.3%	60.8*	35.4*
C#CCSc1nnc(-c2ccc([N+](=O)[O-])cc2)o1	-4.1%[5.75 µM]	14.2%[5.75 µM]	57.8*	23.2*
COc1ccc(NC(=O)c2cccc([N+](=O)[O-])c2)cc1	-32.5%	271.0%	76.3*	58.8*
CCN(CC)C(=O)CSc1nc2c(sc(=S)n2-c2ccccc2)c(=O)n1-c1ccc(OC)c(OC)c1	8.2%	4.65µM*	17.4	-1.0
O=C(c1ccccc1)N1CCN=C1c1ccccc1	11.7µM*	-11.5%	1.1	6.2
COc1ccc(C2c3[nH]c4ccccc4c3CCN2C(=O)Cc2nonc2C)c(F)c1 (stereo not drawn)	?	10.4µM*	108.9*	37.0*
CCCn1c(C(C)NC(=O)c2ccccc2)nc2ccccc21 (stereo not drawn)	?	-9.2%	9.3	-2.4
Nc1c(C(=O)Nc2ccccc2F)sc2nc(-c3ccco3)ccc12	223.8%	110.1%	96.8*	46.9*
CC(Nc1nc(-c2cccc(Br)c2)cs1)c1nc2cc(Cl)c(N3CCCCC3)cc2n1CCOCCO (stereo not drawn)	?	?	25.0	7.2
